# Bioassay records from PubChem BioAssay.
# Most compounds without a hit are left out; they make up all but 21% or so of the library.
# IL-1B inflam inh: inflammasome signaling inhibition, IL-1 beta readout | THP-1 LPS/ATP IL-1B secretion, AlphaLISA, 16 h; hits give low values | activity change, % at 57.5 µM | hit rate 4.7% among 360,000; in the data active = activity change below about -50%; inconclusive = mostly about -30% to -49%; note: % is set by controls: 0 for no effect and ±100 for the full control effect
#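 THP-1 cells pretreated 1 hr with compounds (up to 57.5 uM final), then stimulated with LPS (250 ng/mL final) plus ATP (1.25 mM final); secreted IL-1B measured by AlphaLISA after 16 hr, decreased signal indicating inhibition.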
# D3 ag: agonists of human D3 dopamine receptor. hit rate 0.58% among 410,000. AID 652048. max activation, %. D3R DiscoveRx beta-arrestin cells, luminescence, 90 min; in the data active = max activation above about 30%; note: 0% is about no effect
# Target sequence (P35462 whole entry, looked up): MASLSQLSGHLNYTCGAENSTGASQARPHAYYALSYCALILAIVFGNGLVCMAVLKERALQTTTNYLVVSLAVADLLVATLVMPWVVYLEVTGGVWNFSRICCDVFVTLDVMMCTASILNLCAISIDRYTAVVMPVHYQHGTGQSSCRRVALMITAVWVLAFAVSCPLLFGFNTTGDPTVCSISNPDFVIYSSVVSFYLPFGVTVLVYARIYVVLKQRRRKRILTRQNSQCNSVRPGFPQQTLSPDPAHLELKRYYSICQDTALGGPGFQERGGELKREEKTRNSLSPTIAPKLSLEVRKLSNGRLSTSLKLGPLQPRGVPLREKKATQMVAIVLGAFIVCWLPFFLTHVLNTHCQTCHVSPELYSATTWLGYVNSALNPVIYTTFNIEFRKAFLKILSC
#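 Agonist-mode cell screen: cells plated at 1500/well and incubated overnight at 37 °C, then exposed to library compounds for 90 min at 37 °C. Detection reagent was added for 30–60 min at room temperature, and luminescence was read.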
# DT40 TDP1 CPT: DT40-hTDP1 cell growth loss with CPT. AID 686979. chicken DT40 Tdp1-/-;hTDP1 cells + 20 nM CPT, ATP luminescence, 48 h. hit rate 12% among 420,000. Potency, µM (doses to about 46.2 µM), inactives show at the highest dose activity change, negative = growth inhibition, actives largely listed as inhibitors; note: potency is the fitted concentration of half-maximal effect; % is set by controls: 0 for no effect and ±100 for the full control effect; nearly all actives have a fitted effect of over 55% in size
#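 Chicken DT40 Tdp1-/- cells stably complemented with human TDP1 were seeded at 400 cells/well in medium containing 20 nM camptothecin, exposed to pin-transferred compounds, and grown at 37 °C for at least 48 hr. Viability was read as ATP luminescence.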
# DT40 TDP1 no CPT: qHTS for Inhibitors of human tyrosyl-DNA phosphodiesterase 1 (TDP1): qHTS in cells in absence of CPT; Potency, µM (top dose mostly 46.2 µM), inactives show at the top dose activity change, negative = growth inhibition, hits mostly inhibitors; DT40 Tdp1-/- hTDP1 cells, no CPT, ATP luminescence, 48 h; hit rate 15% among 420,000; note: potency is the fitted concentration of half-maximal effect; % is set by controls: 0 for no effect and ±100 for the full control effect; nearly all actives have a fitted effect of over 55% in size
#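 Readout: luminescence from CellTiter-Glo after 30 min in the dark at RT. Cells: DT40 Tdp1-/- with stable hTDP1, 400/well. Exposure: compounds alone, ≥48 hr, 37 °C.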
# ClpP mod: qHTS Assay for Activators of ClpP | ATP-dependent Clp protease proteolytic subunit (Bacillus subtilis (strain 168)), P80244 | purified B. subtilis ClpP, FRET peptide cleavage, 20 min | Potency, µM (top dose mostly 57.5 µM), for the others: at the top dose activity change, negative = active | hit rate 1.9% among 340,000; active = well fitted falling curve with a large enough effect; inconclusive = small, poorly fitted or top-dose-only effect; inactive = no such curve, though single readings can be large or run the other way; note: potency is the fitted concentration of half-maximal effect; the source files actives as falling curves though it sought activators and does not explain the sign; nearly all actives have a fitted effect of over 65% in size
# Target sequence (P80244 whole entry, looked up): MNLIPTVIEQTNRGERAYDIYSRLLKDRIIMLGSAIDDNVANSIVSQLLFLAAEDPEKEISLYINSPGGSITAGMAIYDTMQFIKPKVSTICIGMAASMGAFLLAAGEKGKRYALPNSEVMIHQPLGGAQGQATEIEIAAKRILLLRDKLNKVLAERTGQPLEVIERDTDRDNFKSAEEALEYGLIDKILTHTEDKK
#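 FRET quenching reversal measured ClpP activation: 10 microg/mL B. subtilis ClpP at pH 8 with the FRET-FV decapeptide, read at 430 nm after 320 nm excitation. The 20-min minus 0-min signal was scaled between DMSO/no-enzyme wells and ADEP (5.8 microM final).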
# DRD3 antagonist: D3 dopamine receptor (human) antagonism; P35462; D3R cells, DiscoveRx beta-arrestin luminescence, antagonist mode; hits give low values; max response, negative = inhibition, %; hit rate 2.5% among 360,000; in the data active = max response below about -50%; inconclusive = no clear call, values can overlap the other calls; note: % is set by controls: 0 for no effect and ±100 for the full control effect
#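 Cells expressing the human receptor were seeded at 1500 cells/well, incubated overnight at 37 degrees C in 5% CO2, then exposed to library compounds with dopamine controls for 90 minutes at 37 degrees C before luminescent detection.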
# Numbers without * were called inactive; ? = inconclusive; nt = no result given; [ ] = another dose, or the depositor's remark. Unless noted, calls come from the whole dose curve; as a rule, active = well fitted inhibition curve with a large enough effect; inconclusive = small, poorly fitted or top-dose-only effect; inactive = flat fitted curve, though single readings scatter.
SMILES,IL-1B inflam inh,D3 ag,DT40 TDP1 CPT,DT40 TDP1 no CPT,ClpP mod,DRD3 antagonist
Oc1ccc(N=C/C=C/c2cccc(Br)c2)cc1-c1nc2ccccc2s1,-15,-5,12µM*,21µM*,-2%,-2
Cc1cccc(C)c1NC(=O)C(c1ccccc1)N1CCC(Cc2ccccc2)CC1 (stereo unspecified),28,2,9.2µM*,9.2µM*,3%,3
CC1CCC(C(C)C)[C@H](OC(=O)c2ccccc2)C1 (stereo partly specified),nt,nt,7%,17%,nt,nt
COc1ccc(NC(=O)CSc2c3c(nc4ccccc24)CCC3)c(OC)c1,13,3,?,21µM*,1%,3
CCOc1cc(C(=O)NCCc2sc(-c3ccc(F)cc3)nc2C)cc(OCC)c1OCC,nt,-12,?,?,-7%,nt
C[C@H](NC(CCc1ccccc1)C(=O)O)C(=O)N1CCC[C@H]1C(=O)O (stereo partly specified),nt,3,8%,1%,nt,nt
Cc1nn(-c2cccc(Cl)c2)nc1C(=O)Nc1cccc(C(=O)NC2CC2)c1,0,3,?,10µM*,4%,45
C=CCn1c(OCc2ccccc2)n[nH]c1=S,22,10,5%,-23%,nt,-18
O=C(Nc1ccc2ncccc2c1)c1ccccc1,29,2,?,?,nt,8
Cc1cccn2c(=O)c3cc(C(=O)O)n(C)c3nc12,16,11,-7%,-9%,32µM*,-14
COc1ccc(N(C)C(=O)c2cn(CC(C)C)c(=O)c3cc(OC)c(OC)cc23)c(OC)c1,-28,1,?,-26%,-3%,0
CC(=O)c1cccc(NS(=O)(=O)c2cc3c(cc2C)n(C)c(=O)c(=O)n3C)c1,nt,0,13%,-24%,-1%,nt
Cc1cccnc1Nc1ncnc(N)c1[N+](=O)[O-],1,0,3%,-4%,nt,4
O=[N+]([O-])c1ccccc1CNc1ccc(F)c(Cl)c1,-12,-6,-21%,?,5%,-16
CN(C)CCN(Cc1ccco1)C(=O)c1oc2ccccc2c1NC(=O)COc1ccccc1,-50*,-16,?,-1%,-10%,-2
CCCOc1ccc(-c2nc(N3CCCCC3)c3ccccc3n2)cc1,nt,-9,-5%,-19%,14%,nt
CCOc1ccc(N(CC(=O)NC(C(C)C)C(C)C)S(=O)(=O)c2ccc(OC)c(OC)c2)cc1,5,-1,?,23µM*,4%,-3
Cc1cc(NC(=O)c2cc(-c3ccc(Cl)c(Cl)c3)on2)n(-c2ccccc2)n1,nt,2,-21%,-23%,0%,nt
COC(=O)c1c(NC(=O)CC2SC(N)=NC2=O)sc2c1CCC(C)C2 (stereo unspecified),?,2,-8%,?,-3%,3
Cc1ncc2c(c1CNC(=O)c1cncs1)CCN(C(=O)c1csc(-c3cccs3)n1)C2,nt,nt,5%[9.04 µM],-14%,nt,nt
CCc1ccc(-n2nc(C)c3c(C(=O)Nc4ccc(Cl)cc4)cc(C)nc32)cc1,nt,3,?,13µM*,1%,nt
COc1ccc(-n2cc(C(=O)O)c3ccccc3c2=O)cc1,8,-2,-6%,-9%,-13%,14
CCCN(CC1CC1)C(=O)COC(=O)c1oc2ccc(OCC)cc2c1C,-4,-2,-18%,6.5µM*,5%,-5
Cc1cn([C@H]2C[C@H](O)[C@@H](CO)O2)c(=O)[nH]c1=O,nt,8,3%,-8%,nt,nt
CCOc1ccc(S(=O)(=O)Nc2ccc(C(=O)NCCCN3CCOCC3)cc2)cc1,11,-24,-6%,-5%,-1%,-25
SMILES,IL-1B inflam inh,D3 ag,DT40 TDP1 CPT,DT40 TDP1 no CPT,ClpP mod,DRD3 antagonist
COc1ccc(C(=O)Nc2cc(OC)ccc2OC)cc1,-6,2,-11%,-12%,0%,4
CCCCCn1c(=O)[nH]c2cc(C(=O)N3CCN(CC)CC3)ccc2c1=O,15,-1,-27%,-23%,-10%,8
Cc1ccc(NC(=S)NCc2ccccn2)cc1,-10,-3,5%,-18%,-1%,?
C=CCn1c(CCNC(=O)c2ccc(Cl)c(Cl)c2)nnc1SCCOc1ccc(OC)cc1,?,-15,?,26µM*,4%,6
CC(C)(C)c1ccc(NC(=O)C(=O)C2C(=O)Nc3ccccc32)cc1 (stereo unspecified),29,-3,?,13µM*,-1%,-2
O=C(c1ccco1)N1CCN(CC(O)COc2ccc3oc4ccccc4c3c2)CC1 (stereo unspecified),-24,41*,18µM*,?,-2%,15
CC(C)C[C@@H](CN1CCC[C@@H]1CN1C(=S)NC[C@@H]1Cc1ccccc1)N1C[C@H](Cc2ccc(O)cc2)N(CCc2ccccc2)C1=S,0,-2,?,18µM*,0%,4
COc1ccc2nc(Nc3ccccc3)sc2c1,-67*,-1,-1%,?,0%,-6
CCc1cc(CNC(=O)c2ccc3nc(Cc4ccc(OC)c(OC)c4)oc3c2)on1,5,2,23µM*,?,-4%,3
Cc1cc(OCCn2c(C3CC(=O)N(Cc4ccc(F)cc4)C3)nc3ccccc32)ccc1Cl (stereo unspecified),nt,-2,?,26µM*,-7%,nt
COc1ccc(-c2nc3n(n2)C(c2ccccc2F)C(C(=O)Nc2cccnc2)=C(C)N3)cc1OC (stereo unspecified),nt,-14,?,-92%,-10%,nt
CCN(CC)c1ccc(NC(=S)NCC2CCCO2)cc1 (stereo unspecified),25,-5,?,?,nt,17
Nc1nc(-c2ccccc2)nc2sc3c(c12)CCCC3,-25,22,-9%,-18%,32µM*,31
COc1cc(/C=C/C(=O)c2ccc(Cl)s2)cc(OC)c1O,-105*,-46,?,29µM*,-1%,?
COc1cnc(-c2ccccn2)nc1Oc1ccccc1,15,-8,0.46µM*,0.46µM*,nt,-1
